Compound activity deposited in PubChem BioAssay by National Center for Advancing Translational Sciences (NCATS).
Hits are enriched below; roughly 9% of the tested compounds scored in any of these assays.
HP1b chromo inh: HP1-beta chromodomain-methylated histone interaction inhibition | Potency, µM (doses to about 114 µM), for inactives: top-dose activity change, negative = inhibition, actives largely listed as inhibitors | AID 540317 | P83916 | AlphaScreen HP1-beta / biotin-H3K9me3 peptide binding | 390,000 tested, 0.56% active; note: nearly all actives have a fitted effect of over 70% in size
Target sequence (P83916 whole entry, looked up): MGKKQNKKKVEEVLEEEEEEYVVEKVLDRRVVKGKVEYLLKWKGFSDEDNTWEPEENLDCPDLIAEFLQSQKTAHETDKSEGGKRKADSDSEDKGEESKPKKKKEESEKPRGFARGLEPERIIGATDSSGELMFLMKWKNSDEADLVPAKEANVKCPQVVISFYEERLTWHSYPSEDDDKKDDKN
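Compound inhibition of the preformed complex between 50 nM HP1-beta and 50 nM biotinylated H3K9me3 peptide was read by AlphaScreen. Buffer was PBS pH 7.4 with 0.01% Tween-20. Incubations ran 30 min at room temperature, with 10 ug/mL donor/acceptor beads.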
12-LOX inh: inhibitors of human 12S-lipoxygenase ALOX12. P18054. purified 12hLO, xylenol orange hydroperoxide absorbance. Potency, µM (doses to about 108 µM), without a hit: at the highest dose activity change, negative = inhibition, usual class: inhibitors. 580,000 tested, 1.1% active. AID 1671190; note: % is set by controls: 0 for no effect and ±100 for the full control effect
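Purified human 12hLO at 150 nM in 25 mM Hepes, 0.01% Triton X-100, pH 7.0, preincubated 15 min at room temperature with compound. Reaction started with 40 uM arachidonic acid, 30 min at room temperature. Hydroperoxide measured by Fe-xylenol orange, 573/405 nm absorbance ratio.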
JMJD2A Tudor: JMJD2A Tudor domain (human) inhibition; 390,000 tested, 4.4% active; AID 504339; O75164; AlphaScreen JMJD2A-Tudor / H3K4me3 peptide binding; Potency, µM (titrated, usually from 114 µM), inactives show at the highest dose activity change, negative = inhibition, usual class: inhibitors; note: % is set by controls: 0 for no effect and ±100 for the full control effect; nearly all actives have a fitted effect of over 50% in size
PLK1 PBD block: inhibitors of human PLK1 polo-box domain binding. P53350. Plk1 PBD binding of FITC phosphopeptide, fluorescence polarization. Potency, µM, for inactives: max response, negative = inhibition, hits mostly inhibitors. 360,000 tested, 2.8% active. AID 720504; note: series mostly up to about 57 µM; % is set by controls: 0 for no effect and ±100 for the full control effect; nearly all actives have a fitted effect of over 65% in size
BAZ2B block: inhibitors of human BAZ2B bromodomain | AlphaScreen BAZ2B-H3K14Ac peptide displacement | 360,000 tested, 4.4% active | Potency, µM (doses to about 114 µM), for inactives: at the highest dose activity change, negative = inhibition, actives largely listed as inhibitors; note: % is set by controls: 0 for no effect and ±100 for the full control effect; nearly all actives have a fitted effect of over 60% in size
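AlphaScreen displacement of biotin-H3(5-23)K14Ac peptide (50 nM final) from BAZ2B (50 nM final) in PBS pH 7.4, 0.01% Tween-20; complex preformed 30 min RT, then compounds (top 110 uM) 30 min RT, beads 20 min dark.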
G9a inh: inhibitors of human histone lysine methyltransferase G9a; Potency, µM (highest dose often 102 µM), inactives show at the highest dose activity, negative = inhibition, actives largely listed as inhibitors; AID 504332; G9a H3K9 monomethylation, AlphaScreen, 2 h; Q96KQ7; 350,000 tested, 8.8% active; note: % is set by controls: 0 for no effect and ±100 for the full control effect; nearly all actives have a fitted effect of over 75% in size
Target sequence (Q96KQ7 913-1193 limits assumed): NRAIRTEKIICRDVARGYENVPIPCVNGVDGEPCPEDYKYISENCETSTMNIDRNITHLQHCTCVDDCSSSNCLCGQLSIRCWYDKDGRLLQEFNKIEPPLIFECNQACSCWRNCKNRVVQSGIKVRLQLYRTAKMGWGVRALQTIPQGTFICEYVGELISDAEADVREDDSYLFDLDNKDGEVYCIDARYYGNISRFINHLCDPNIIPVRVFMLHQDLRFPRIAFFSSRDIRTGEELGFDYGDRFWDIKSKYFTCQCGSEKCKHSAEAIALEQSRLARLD
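Methyltransferase reactions run at room temperature for 2 h (20 nM enzyme, 500 nM biotin-H3K9 peptide, 20 uM SAM) after a 15 min compound preincubation; product detected by AlphaScreen beads and anti-H3K9me1 antibody.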
Numbers without * were called inactive; ? = inconclusive; / = no result shown; [ ] = another dose, or the depositor's remark. Calls come from the whole dose curve; as a rule, active = well fitted curve in the direction sought with a large enough effect; inconclusive = small, poorly fitted or top-dose-only effect, or another doubt; inactive = no such curve, though single readings can be large; an effect the other way counts as inactive or inconclusive. Potency is the fitted concentration of half-maximal effect.

SMILES	HP1b chromo inh	12-LOX inh	JMJD2A Tudor	PLK1 PBD block	BAZ2B block	G9a inh
CC1CCc2c(sc(NC(=O)CCC(=O)O)c2C(=O)NC2CC2)C1 (stereo not given)	?	6.6%	?	5.32µM*	-35.7%	8.91µM*
COc1cc(NC(=O)COC(=O)C2CC(O)CN2S(=O)(=O)c2ccc(Cl)cc2)c(C)cc1[N+](=O)[O-] (stereo not given)	21.4%	4.1%	-25.7%	-3.8%	/	/
O=C(OCc1ccccc1)C1=NNC2C(=O)N(c3ccc(Br)cc3)C(=O)C12 (stereo not given)	29.4%	131.7%	-8.9%	-0.4%	-14.8%	/
CC1=CC(C)(C)[N+](C)=CN1c1ccccc1	5.2%	?	-8.7%	-4.8%	-7.9%	6.31µM*
O=C(CSc1nnnn1-c1ccc(F)cc1)NNC(=O)c1ccco1	55.1%	4.6%	-5.4%	-5.8%	-36.9%	8.3%
CCn1nc(C)c(CN2CCc3c([nH]c4ccccc34)C2c2ccc(F)c(OC)c2)c1C (stereo not given)	-14.9%	-14.1%	?	-4.8%	?	50.1µM*
CCOC(=O)c1coc(CNC(=O)c2c(C)oc3c2CCCC3)c1	-0.5%	-2.5%	-26.5%	-4.1%	?	56.2µM*
Cc1ccc(CC2C(=O)N(CC(=O)O)C(=O)C2C)cc1 (stereo not given)	26.4%	0.0%	8.4%	2.2%	-32.3%	-20.6%[2.33 µM]
O=C(Nc1sc2c(c1C(=O)NCc1ccccc1)CCCC2)c1cc(=O)c2ccccc2o1	?	-12.9%	-17.7%	/	-11.7%	11.2µM*
C=CCSC1=C(C#N)C(c2ccccc2Cl)C(C(=O)c2cccs2)C(O)(C(F)(F)F)N1 (stereo not given)	30.0%	-6.8%	-23.2%	-6.4%	-24.2%	-2.9%[59 µM]
N=c1n(CCN2CCCCC2)c2ccccc2n1CC(O)COc1ccccc1 (stereo not given)	42.9%	0.0%	-1.5%	-1.3%	-10.1%	14.2%[2.33 µM]
O=C(CN(Cc1cccs1)CC1CCCO1)Nc1ccc2ccccc2c1 (stereo not given)	/	38.4%	/	/	/	/
Cc1ccc2c(n1)N(C)[C@H](CO)CCN(C1CCN(C)CC1)C2	/	5.6%[176 µM]	/	/	/	/
CC(C)COc1ccc(C(=O)Nc2ccc(S(=O)(=O)Nc3ncccn3)cc2)cc1	25.4%	-10.6%	-15.0%	/	0.1%	-3.4%[59 µM]
O=Cc1cn(CC(=O)N2CCCc3ccccc32)c2ccccc12	?	?	?	2.67µM*	11.5%	2.0%[59 µM]
O=C1N/C(=N\N=C\c2cccs2)SC1Cc1ccc(Cl)c(Cl)c1 (stereo not given)	21.2%	-0.7%	?	-5.7%	-12.6%	81.8%[59 µM]
CCOC(=O)C1CCC(CNCc2ccccc2C)CC1 (stereo not given)	1.6%	-5.5%	-5.1%	-24.0%	0.2%	50.1µM*
CCc1cc2c(SCC(=O)NC3CC3)ncnc2s1	21.3%	-17.5%	-17.4%	4.7%	/	/
O=C(CO/N=C/c1cccc([N+](=O)[O-])c1)NC1CCCCCC1	21.1%	-2.7%	-16.4%	-4.0%	-7.7%	-25.8%
FC(F)(F)c1ccc(Cl)c(N/N=C/c2ccc(OCc3ccccc3)cc2)c1	/	2.51µM*	/	/	/	/
COc1cc(/C=N/Nc2ccccn2)ccc1O	25.1%	16.6%	-10.6%	-5.9%	-31.2%	?
COc1ccc(C(NC(=O)CN2C(=O)NC3(CCc4ccccc43)C2=O)c2ccccc2)cc1 (stereo not given)	52.3%	13.1%	-10.8%	4.2%	-27.0%	-12.8%[12.7 µM]
Cc1cc(Cl)ccc1NC(=S)NCc1ccccc1Cl	29.2%	?	7.4%	0.3%	-9.1%	8.7%[59 µM]
Nc1ccc2c(c1)OCCOCCOCCOCCOCCO2	49.9%	?	-4.2%	-0.4%	-11.4%	14.1µM*
CCCCn1c(SCC(=O)c2ccc3c(c2)OCCO3)nnc1-c1ccoc1C	-3.5%	14.6%	?	-25.8%	89.1µM*	?
SMILES	HP1b chromo inh	12-LOX inh	JMJD2A Tudor	PLK1 PBD block	BAZ2B block	G9a inh
CCc1ccc(OCC(=O)NC(=S)Nc2ccc(C)cc2C)c(Br)c1	13.6%	2.0%	4.2%	-7.4%	-2.4%	49.5%[12.7 µM]
CCOC(=O)c1cc(CC)sc1/N=C/C1C(=O)CC(C)(C)CC1=O	67.1%	2.5%	-2.0%	5.3%	-2.0%	-2.4%
CCOc1ccc(CNc2cccc(SC)c2)cc1	44.7µM*	-20.6%	3.16µM*	-6.6%	39.8µM*	28.2µM*
Cc1ccc(C(C)C)c(OCCCCN(C)C)c1	/	-77.5%	/	/	/	/
CCOc1cc(/C=C/C(=O)c2ccc(Cl)cc2)cc(Cl)c1O	/	7.94µM*	/	/	/	/
Cc1nn(C(C)C(=O)O)c(=O)c2ccccc12 (stereo not given)	33.1%	-1.0%	-2.8%	-5.9%	-1.8%	8.2%
O=C(CN1CCc2ccccc2C1)Nc1ccc(OC(F)(F)F)cc1	85.3%	0.0%	29.6%	-16.1%	17.7%	-14.0%[2.33 µM]
COc1ccc(C2CC(=O)N(CCCN(C)CCc3ccc(OC)c(OC)c3)C2)cc1 (stereo not given)	?	?	100µM*	-4.8%	89.1µM*	?
Cc1cc(Br)ccc1OCCCCN1CCCCC1	?	?	1.58µM*	-1.6%	50.1µM*	?
CCCCn1c(N)c(N(Cc2ccccc2OC)C(=O)CSCC(=O)Nc2cccc(C)c2)c(=O)[nH]c1=O	-16.7%[57 µM]	-21.4%	?	29.9µM*	-10.8%	0.0%
O=[N+]([O-])c1ccc(/C([O-])=C(/C(=S)Nc2ccccc2F)[n+]2ccccc2)cc1	-6.4%[57 µM]	-23.8%	-25.8%	-24.7%	-35.4%	50.1µM*
O=C(NC(=S)N1CCOCC1)c1ccccc1Cl	30.2%	1.26µM*	0.0%	-0.3%	-1.7%	/
CC(=O)c1cccc(NC(=O)c2nc3ccccc3n(C)c2=O)c1	21.3%	-23.6%	-15.8%	/	-12.1%	-3.6%[59 µM]
Cc1noc(C)c1Cc1ccc(O)cc1	14.8%	0.0%	-12.9%	-7.9%	-5.3%	-37.0%[59 µM]
COc1ccc(C(=O)CC(=O)c2ccc(F)cc2)cc1	103.2%	?	5.8%	-2.1%	/	/
Cc1cccc(OCc2nnc(SCC(=O)Nc3nccs3)o2)c1	44.5%	481.6%	-32.2%	6.8%	79.4µM*	7.0%
COc1ccc(C(=O)NC(=S)Nc2cccc(S(=O)(=O)N3CCOCC3)c2)cc1	-0.2%	28.2µM*	-21.4%	-7.4%	-17.3%	5.1%
CC(=O)Nc1ccc(NS(=O)(=O)c2ccccc2)c2ccccc12	66.3%	0.0%	-6.8%	-8.3%	5.0%	8.8%
CC(=O)Nc1cccc(NC(=O)c2ccc3ccccc3n2)c1	/	6.0%	/	/	/	/
